Measured values from PubChem BioAssay AID1159580 (chemical genetic matrix, 2015).
Screen size: about 5,500 compounds; about 2,000 (36%) were called active. Another 18% or so got no clear call; they are omitted. No stated cut-off is given here; in the data, active means normalized growth mostly below about 0.91 (no sharp cut-off); inconclusive means no clear call, values can overlap the other calls; inactive means mostly above about 0.92. The list shows a part of the results.

Experiment: chemical genetic growth profiling, strain panel (AID 1159580);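 further: tested at 20 µM; growth read once vehicle control cultures reached saturation at 30 °C; 1 = growth at the plate median or of vehicle wells; lower values mean less growth of the strain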
Details: growth OD

Measured: normalized growth

CC(C)CC1NC(=O)CNC1=O (stereo not given)
inactive: S. cerevisiae deletion strains, locus YBR021W, strain FUR4, active compounds read low 1.03 | S. cerevisiae deletion strains, locus YBR229C, strain ROT2, active compounds read low 0.953 | S. cerevisiae deletion strains, locus YCL029C, strain bik1, active compounds read low 0.965 | S. cerevisiae deletion strains, locus YDL035C, strain GPR1, active compounds read low 0.992 | S. cerevisiae deletion strains, locus YDL074C, strain BRE1, active compounds read low 1.04 | S. cerevisiae deletion strains, locus YDL101C, strain DUN1, active compounds read low 0.974 | S. cerevisiae deletion strains, locus YDL185W, strain tfp1, active compounds read low 0.963 | S. cerevisiae deletion strains, locus YDL192W, strain arf1, active compounds read low 0.992 | S. cerevisiae deletion strains, locus YDR101C, strain arx1, active compounds read low 1.01 | S. cerevisiae deletion strains, locus YDR150W, strain NUM1, active compounds read low 0.984 | S. cerevisiae deletion strains, locus YDR162C, strain NBP2, active compounds read low 0.937 | S. cerevisiae deletion strains, locus YDR318W, strain mcm21, active compounds read low 0.98 | S. cerevisiae deletion strains, locus YDR388W, active compounds read low 0.989 | S. cerevisiae deletion strains, locus YDR502C, strain sam2, active compounds read low 0.987 | S. cerevisiae deletion strains, locus YEL061C, strain CIN8, active compounds read low 0.989 | S. cerevisiae deletion strains, locus YER110C, active compounds read low 0.976 | S. cerevisiae deletion strains, locus YER155C, strain BEM2, active compounds read low 1.01 | S. cerevisiae deletion strains, locus YER167W, strain BCK2, active compounds read low 1 | S. cerevisiae deletion strains, locus YGL078C, strain dbp3, active compounds read low 0.978 | S. cerevisiae deletion strains, locus YGL086W, strain mad1, active compounds read low 1.03 | S. cerevisiae deletion strains, locus YGL248W, strain PDE1, active compounds read low 0.981 | S. cerevisiae deletion strains, locus YGR078C, strain PAC10, active compounds read low 0.969 | S. cerevisiae deletion strains, locus YGR135W, strain pre9, active compounds read low 0.966 | S. cerevisiae deletion strains, locus YGR252W, strain gcn5, active compounds read low 0.958 | S. cerevisiae deletion strains, locus YHR030C, strain SLT2, active compounds read low 1 | S. cerevisiae deletion strains, locus YHR079C, strain IRE1 (second series), active compounds read low 1.01 | S. cerevisiae deletion strains, locus YHR094C, strain hxt1, active compounds read low 0.972 | S. cerevisiae deletion strains, locus YHR129C, strain ARP1, active compounds read low 0.997 | S. cerevisiae deletion strains, locus YHR200W, strain rpn10, active compounds read low 0.971 | S. cerevisiae deletion strains, locus YIL066C, strain RNR3, active compounds read low 0.981 | S. cerevisiae deletion strains, locus YIL073C, strain SPO22, active compounds read low 0.986 | S. cerevisiae deletion strains, locus YIL125W, strain kgd1, active compounds read low 0.987 | S. cerevisiae deletion strains, locus YIR030C, strain dcg1, active compounds read low 0.995 | S. cerevisiae deletion strains, locus YJL095W, strain BCK1, active compounds read low 0.964 | S. cerevisiae deletion strains, locus YJL134W, strain LCB3, active compounds read low 0.992 | S. cerevisiae deletion strains, locus YJL168C, strain set2, active compounds read low 0.991 | S. cerevisiae deletion strains, locus YJL187C, strain SWE1 (second series), active compounds read low 0.969 | S. cerevisiae deletion strains, locus YJR043C, strain POL32, active compounds read low 0.977 | S. cerevisiae deletion strains, locus YJR075W, strain HOC1, active compounds read low 0.993 | S. cerevisiae deletion strains, locus YKL009W, strain mrt4, active compounds read low 1.02 | S. cerevisiae deletion strains, locus YKL068W, active compounds read low 0.985 | S. cerevisiae deletion strains, locus YKL085W, strain MDH1 (second series), active compounds read low 1.02 | S. cerevisiae deletion strains, locus YKL085W, strain MDH1, active compounds read low 1.02 | S. cerevisiae deletion strains, locus YKL190W, strain CNB1, active compounds read low 0.981 | S. cerevisiae deletion strains, locus YKR001C, strain vps1, active compounds read low 1.01 | S. cerevisiae deletion strains, locus YLR039C, strain RIC1, active compounds read low 0.964 | S. cerevisiae deletion strains, locus YLR058C, strain SHM2, active compounds read low 0.979 | S. cerevisiae deletion strains, locus YLR102C, strain apc9, active compounds read low 0.993 | S. cerevisiae deletion strains, locus YLR262C, strain YPT6, active compounds read low 0.938 | S. cerevisiae deletion strains, locus YLR268W, strain sec22, active compounds read low 1.01 | S. cerevisiae deletion strains, locus YLR330W, strain CHS5, active compounds read low 1 | S. cerevisiae deletion strains, locus YLR342W, strain FKS1 (second series), active compounds read low 1.05 | S. cerevisiae deletion strains, locus YLR371W, strain rom2, active compounds read low 0.98 | S. cerevisiae deletion strains, locus YLR418C, strain cdc73, active compounds read low 0.974 | S. cerevisiae deletion strains, locus YML016C, strain PPZ1, active compounds read low 0.99 | S. cerevisiae deletion strains, locus YML032C, strain rad52, active compounds read low 0.959 | S. cerevisiae deletion strains, locus YML124C, strain tub3, active compounds read low 0.982 | S. cerevisiae deletion strains, locus YMR078C, strain ctf18, active compounds read low 0.964 | S. cerevisiae deletion strains, locus YMR223W, strain ubp8, active compounds read low 0.988 | S. cerevisiae deletion strains, locus YMR307W, strain GAS1, active compounds read low 1.02 | S. cerevisiae deletion strains, locus YNL067W, strain RPL9B, active compounds read low 0.971 | S. cerevisiae deletion strains, locus YNL128W, strain TEP1, active compounds read low 0.969 | S. cerevisiae deletion strains, locus YNL153C, strain GIM3, active compounds read low 0.951 | S. cerevisiae deletion strains, locus YNL233W, strain BNI4, active compounds read low 0.997 | S. cerevisiae deletion strains, locus YNL250W, strain rad50, active compounds read low 0.988 | S. cerevisiae deletion strains, locus YNL271C, strain bni1, active compounds read low 0.983 | S. cerevisiae deletion strains, locus YNL298W, strain CLA4, active compounds read low 0.973 | S. cerevisiae deletion strains, locus YNL307C, strain MCK1, active compounds read low 0.984 | S. cerevisiae deletion strains, locus YNR052C, strain pop2, active compounds read low 0.981 | S. cerevisiae deletion strains, locus YOL012C, strain htz1 0.849 | S. cerevisiae deletion strains, locus YOL147C, strain pex11, active compounds read low 0.99 | S. cerevisiae deletion strains, locus YOR061W, strain CKA2, active compounds read low 0.968 | S. cerevisiae deletion strains, locus YOR069W, strain VPS5, active compounds read low 0.996 | S. cerevisiae deletion strains, locus YOR136W, strain idh2, active compounds read low 1.01 | S. cerevisiae deletion strains, locus YOR144C, strain elg1, active compounds read low 0.978 | S. cerevisiae deletion strains, locus YOR184W, strain ser1, active compounds read low 0.974 | S. cerevisiae deletion strains, locus YOR316C, strain cot1, active compounds read low 0.976 | S. cerevisiae deletion strains, locus YPL055C, strain LGE1, active compounds read low 1.01 | S. cerevisiae deletion strains, locus YPL241C, strain CIN2, active compounds read low 0.992 | S. cerevisiae deletion strains, locus YPR119W, strain clb2, active compounds read low 0.985 | S. cerevisiae deletion strains, locus YPR141C, strain kar3, active compounds read low 0.984 | S. cerevisiae deletion strains, locus YPR163C, strain tif3, active compounds read low 0.974 | S. cerevisiae deletion strains, locus YPR167C, strain met16, active compounds read low 1 | S. cerevisiae deletion strains, strain wtn01, active compounds read low 1.02 | S. cerevisiae strains, strain wild type, active compounds read low 0.985
